In PubChem BioAssay AID2732 (Emory University Molecular Libraries Screening Center, 2010):
Several values for one entry are separate records, joined by “and”; a condition that tells them apart may be missing. Equal entries are not always repeated. Hit rate of the full screen: of about 220,000 compounds, about 8,200 (3.7%) were called active.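 The calls were made as follows: active = compounds that reduced the stress-induced luciferase reporter signal by more than about 70% of percent inhibition (limit read from the data); inactive = the rest.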 The full list was thinned out, with actives kept by preference. Where a structure was tested more than once in an assay, its records may differ in their call.

test: inhibitors of CHOP promoter induction, primary screen, cell-based, unfolded protein response, luciferase reporter (AID 2732); conditions: CHO-K1 CHOP-promoter luciferase, tunicamycin-induced, 15-18 h; at 10 µM; stronger effect = higher value;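 also: 0% = tunicamycin plus vehicle and 100% = wells without tunicamycin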

Row | Structure (SMILES) | inhibition
1 | CCc1ccc2c(c1)C(c1ccc([N+](=O)[O-])cc1)=NNC(c1ccccc1)=N2 | 93.7% (active)
2 | O=c1c(-c2ccccc2)coc2c(CN3CCOCC3)c(O)ccc12 | -10.6% (inactive)
3 | Cc1nc(C(=O)NCc2ccccc2)sc1C1(C)CC(c2cccnc2)=NO1 (stereo unspecified) | 22.9% (inactive)
4 | CCC(C(=O)OCC(=O)Nc1ccc(C(=O)Nc2ccc(OC)cc2)cc1)c1ccccc1 (stereo unspecified) | 89.3% (active)
5 | CC1CCN(C(=O)c2ccc(CSc3ccc(Cl)cc3)cc2)CC1 | 80.3% (active)
6 | O=C(CN1CCN(C2CCCCC2)CC1)Nc1ccccc1N1CCCCC1 | 59.2% (inactive)
7 | COCCN(C(=S)Nc1cccc(Cl)c1C)C(C)c1ccco1 (stereo unspecified) | 42.5% (inactive)
8 | O=C(NCCc1ccccc1)Oc1ccc(Cl)cc1 | -12.7% (inactive)
9 | O=C1NC(Nc2nc3ccccc3s2)(C(F)(F)F)C(=O)N1C1CCCCC1 (stereo unspecified) | 78.6% (active)
10 | CCOC(=O)c1ccc(N2C(=O)CC(N3CCN(C(=O)c4ccccc4)CC3)C2=O)cc1 (stereo unspecified) | 14.7% (inactive)
11 | Cc1cccc(C)c1NC(=O)CSc1ccc([N+](=O)[O-])cn1 | -10.4% (inactive)
12 | CCCC(=O)Nc1ccc2c(c1)nc(CCNC(=O)c1ccco1)n2C | -14.7% (inactive)
13 | O=S(=O)(c1ccc2c(c1)OCCO2)N1CCc2ccccc21 | 32.4% (inactive)
14 | Cc1ccc(-c2nc(SCC(=O)Nc3ccccc3OC(F)F)c3c(C)c(C(=O)O)sc3n2)cc1 | 101% (active)
15 | COC(=O)c1sccc1NC(=S)Nc1ccc(C)cc1 | 10.2% (inactive)
16 | CCc1cc(C(=O)c2ccc(OC)cc2)c(NC(=O)CN2CCN(C)CC2)s1 | 9.91% (inactive)
17 | Cc1ccc(S(=O)(=O)N(C)C)cc1NC(=O)COC(=O)c1c(C)noc1C | 22.9% (inactive)
18 | CCOC(=O)c1cnc(COc2ccccc2Cl)[nH]c1=O | -0.7% (inactive)
19 | O=C(O)COc1ccc(-c2nccc(-c3cccs3)n2)cc1 | 73.8% (active)
20 | N#C/C(=C/c1ccc(-c2ccccc2[N+](=O)[O-])o1)C(=O)NCCN1CCCCC1 | 22.9% (inactive)
21 | O=S(=O)(c1cccc(-c2nnc3n2CCCCC3)c1)N1CCOCC1 | 7.35% (inactive)
22 | Cc1ccc(C(=O)N/C(=C\c2ccco2)C(=O)NC2CCS(=O)(=O)C2)cc1 (stereo unspecified) | 10.1% (inactive)
23 | C/C=N/N(c1ccccc1)c1ccccc1 | 12.3% (inactive)
24 | O=C(COc1cc(Cl)c(Cl)cc1Cl)NC(=O)NC1CCCC1 | 91% (active)

Row | Structure (SMILES) | inhibition
25 | CO/N=C(/CS(=O)(=O)c1ccc(Br)cc1)c1ccc(OC)cc1 | 83% (active)
26 | Cc1cc(NC(=O)/C=C/C(=O)N(CC(=O)NC2CCCC2)c2ccc(F)cc2)no1 | -11.4% (inactive)
27 | CCOC(=O)N/N=C1\CC(C)S(=O)(=O)c2ccc(Cl)cc21 (stereo unspecified) | -26.8% (inactive)
28 | O=C1/C(=C/c2coc3ccc(O)cc3c2=O)SC(=S)N1c1ccccc1 | -12.8% (inactive)
29 | Cn1c(=O)c2c(nc(NCCc3ccccc3)n2Cc2ccccc2)n(C)c1=O | 61.2% (inactive)
30 | COc1ccc(NC(=O)Nc2ccc3nsnc3c2)cc1 | 4.53% (inactive)
31 | Cc1cc(OCCCCOc2ccc(C#N)cc2)ccc1[N+](=O)[O-] | 32.1% (inactive)
32 | Cc1cc(C)c(C#N)c(SCC(=O)Nc2ccccc2)n1 | 41.3% (inactive)
33 | COc1ccc(N2C(=O)C3C(C2=O)C(C(=O)c2ccccc2)N2CCCC32)cc1 (stereo unspecified) | 11.9% (inactive)
34 | COc1cc(C)c(Cl)cc1S(=O)(=O)n1ccnc1 | 14.6% (inactive)
35 | COC(=O)c1ccc(COc2cc([N+](=O)[O-])cc3cccnc23)cc1 | 5.56% (inactive)
36 | Cc1ccc(O)c(CNc2nc3ccccc3n2C)c1 | 11.9% (inactive)
37 | O=C(Cc1cccc2ccccc12)NCCC1=CCCCC1 | 40.1% (inactive)
38 | O=C(CSc1cccc2cccnc12)N/N=C/c1cccnc1 | 42.7% (inactive)
39 | O=C(CCC(=O)OCc1ccc(Cl)cc1)Nc1ccccc1 | 0.59% (inactive)
40 | Cc1ccccc1NC(=O)CNc1ccccc1N1CCCCC1 | 89.1% (active)
41 | O=c1c(Cl)c(NCc2ccc(F)cc2Cl)cnn1C12CC3CC(CC(C3)C1)C2 | 78.6% (active)
42 | CCCc1nc2oc3c(=O)[nH]cnc3c2c2c1COC(C)(C)C2 | -14.7% (inactive)
43 | Cn1cc(S(=O)(=O)NC(c2ccccc2)c2ccccc2)c(=O)n(C)c1=O | 9.19% (inactive)
44 | O=C(NC(=O)c1ccccc1N1CCCCC1)Nc1ccc(Br)cc1 | -4.77% (inactive)
45 | CCN(CC)CCCN=Cc1c(O)n(-c2ccc(C)cc2)c(=O)c2ccccc12 | 6.14% (inactive)
46 | NC(=O)C1=CN(C2OC(COP(=O)(O)OP(=O)(O)OC[C@H]3O[C@@H](n4cnc5c(N)ncnc54)C(OP(=O)(O)O)[C@H]3O)C(O)C2O)C=CC1 (stereo partly specified) | -6.4% (inactive)
47 | OC(CNCc1ccc2c(c1)OCO2)COc1ccccc1 (stereo unspecified) | -20.3% (inactive)
48 | CCOc1ccc(-c2n[nH]c(C)c2-c2ccccn2)c(O)c1 | 9.43% (inactive)

Row | Structure (SMILES) | inhibition
49 | Cc1cc(C)nc(Nc2cc([N+](=O)[O-])ccc2C)n1 | 0.9% (inactive)
50 | O=C(Nc1cccnc1)c1cc([N+](=O)[O-])ccc1Cl | -9.19% (inactive)
51 | Cc1ccc(-n2nc3cc(Cl)c(NC(=O)c4ccco4)cc3n2)cc1 | -26.1% (inactive)
52 | CCCCN(CCCC)CC(O)Cn1c2ccccc2c(=O)c2ccccc21 (stereo unspecified) | 11% (inactive)
53 | O=C1CCCCC1C(=O)c1ccccc1 (stereo unspecified) | 8.57% (inactive)
54 | COc1cccc(C2c3[nH]c4ccccc4c3CCN2Cc2cccc(C)n2)c1 (stereo unspecified) | 8.45% (inactive)
55 | CCS(=O)(=O)c1cc([N+](=O)[O-])c(Sc2ccccc2N)s1 | -0.04% (inactive)
56 | CCCCCC(O)c1cccc(OCc2ccc3ccccc3n2)c1 (stereo unspecified) | 88.4% (active) and -8.07% (inactive)
57 | COC(=O)c1ccc(COc2ccc(/C=N/NC(=O)C(=O)Nc3ccc(OC)cc3)cc2OC)o1 | 17.4% (inactive)
58 | Cc1nnsc1C(=O)NCc1c(F)cccc1Cl | 15.1% (inactive)
59 | C/C(=N\Nc1cccc(C(=O)O)c1)c1ccc2c(c1)Nc1ccccc1S2 | -2.01% (inactive)
60 | COC(=O)/C=C(\Oc1ccccc1)C1(O)CCCCC1 | 7.27% (inactive)
61 | COc1ccc(OCC(O)CNCCNc2nccc(C(F)(F)F)n2)cc1 (stereo unspecified) | 3.94% (inactive)
62 | Cc1ccc(OCC(=O)c2cc(C)n(Cc3ccco3)c2C)c([N+](=O)[O-])n1 | 31% (inactive)
63 | Cc1ccc(Nc2c3c(nc4ccccc24)CCC3)cc1 | 17.5% (inactive)
64 | CCn1c(SCC(=O)Nc2nc3ccc(OC)cc3s2)nnc1-c1ccoc1C | 14.3% (inactive)
65 | Cc1ccc(NC(=O)Nc2cc(-c3ccccc3)nn2C)cc1Cl | 7.85% (inactive)
66 | Cc1cc(-n2cnc(-c3cn(C)nc3C)n2)no1 | -11.3% (inactive)
67 | Cc1nc(C)c2c(c1C(F)(F)F)-c1ccccc1C2(F)F | 84.7% (active)
68 | Cn1c(SCC(=O)Nc2ccc(Cl)cc2)nc(O)cc1=O | -3.96% (inactive)
69 | CCn1c(SCC(=O)Nc2ccc3c(c2)OCCO3)nc2c(c1=O)SC(C)C2 (stereo unspecified) | 3.73% (inactive)
70 | CCOC(=O)NNC(=O)c1ccc(Cl)cc1 | -19.9% (inactive)
71 | COC(=O)c1noc(C)c1-c1ccnn1C(=O)c1ccc(Cl)cc1 | -0.96% (inactive)
72 | C=C(C)CNC(=S)Nc1ccc(S(=O)(=O)Nc2cnc3ccccc3n2)cc1 | 11.6% (inactive)

Row | Structure (SMILES) | inhibition
73 | COc1ccc(C(=O)N/N=C2\CCS(=O)(=O)c3ccc(F)cc32)cc1OC | -0.83% (inactive)
74 | CCOC(=O)Cn1c(=O)oc2cc(S(=O)(=O)NCC3CCCO3)ccc21 (stereo unspecified) | 22.5% (inactive)
75 | CC(=O)c1cc(NC(=O)c2ccccc2)c(=O)oc1/C=C/N(C)C | 11.8% (inactive)
76 | CCOC(=O)C1=C(O)CSC1=Nc1cccc(Cl)c1 | 12.7% (inactive)
77 | O=C1c2cccc3cc(Br)cc(c23)C(=O)N1Nc1ccccc1 | 63.7% (inactive)
78 | O=c1cc(N2CCCCC2)c(-c2ccccc2)nn1Cc1cccc(F)c1 | 74.7% (active)
79 | CCc1ccc(-c2nn(-c3ccccc3)cc2CSC(=N)N)cc1 | 103% (active)
80 | CCOC(=O)Nc1ccc(NC(=O)OCC)cc1 | 26.9% (inactive)
81 | CCNS(=O)(=O)c1ccc(NC(=O)Nc2cccc(C(F)(F)F)c2)cc1 | 87.4% (active)
82 | CCc1ccccc1NC(=O)CSc1nnc(CCNC(=O)OC(C)(C)C)o1 | 15.9% (inactive)
83 | NS(=O)(=O)c1ccc(NC2=CC(c3ccc(F)cc3)N(c3ccc(S(N)(=O)=O)cc3)C2=O)cc1 (stereo unspecified) | -15.2% (inactive)
84 | CC(=O)NC(=S)Nc1ccc(NC(=S)NC(=O)c2ccc([N+](=O)[O-])cc2)cc1 | -4.53% (inactive)
85 | CC1C(=O)NC(=O)C1c1ccccc1 (stereo unspecified) | 8.56% (inactive)
86 | NC(=O)C1CCN(Cc2nc3c(Br)cc(Br)cc3c(=O)[nH]2)CC1 | 13.6% (inactive)
87 | CCC(C(=O)OCC(=O)Nc1c(Cl)cc(Cl)cc1Cl)c1ccccc1 (stereo unspecified) | 48.2% (inactive)
88 | CC(C)(C)NC(=O)NCc1ccco1 | 6.03% (inactive)
89 | CCOC(=O)C(=O)C1C(=O)Nc2ccccc21 (stereo unspecified) | 17.5% (inactive)
90 | Nc1nnnn1/N=C/c1cc([N+](=O)[O-])ccc1O | 6.19% (inactive)
91 | O=C(Nc1cccc(-c2nc3ccccc3[nH]2)c1)c1ccc(C(=O)Nc2cccc(-c3nc4ccccc4[nH]3)c2)cc1 | -38.4% (inactive)
92 | Cc1nc(/N=C(\N)NC(=O)NC2CCCCC2)nc2ccccc12 | 33.5% (inactive)
93 | O=C(CSc1nnc2n1CCCN2)c1ccccc1 | -11.1% (inactive)
94 | CCOC(=O)c1c(NC(=O)CNC2CCCc3ccccc32)sc(C(N)=O)c1C (stereo unspecified) | 95.9% (active)
95 | CCCSc1ncccc1C(=O)O | -2.65% (inactive)
96 | O=C(NCc1ccc2c(c1)OCO2)c1sccc1Br | 8.42% (inactive)
